Common to all, as to experiment: qHTS profiling for inhibitors of Plasmodium falciparum proliferation (AID 504749); further: nearly all actives have a fitted effect of over 60% in size
What all share (settings): P. falciparum in erythrocytes, SYBR Green DNA, 72 h; series mostly up to 28.7 µM

In assay [1] the test system is CP217. In outline: (§1)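 Each compound contacts P. falciparum-infected red blood cells for 72 h at 37 C; lysis buffer (Tris, EDTA, saponin, Triton X, SYBR Green I) is added and fluorescence measured next morning; values normalized to controls.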
For assay [2], the system named is CP237. Summed up:
as §1

Assay [3] concerns CP247. Summed up:
as §1

The test system of assay [4] is CP238. Summed up:
as §1

The test system of assay [5] is CP192. In outline:
as §1

Assay [6] deals with CP194. In outline: as §1
For assay [7], the system named is CP201. In outline: as §1
In assay [8] the test system is CP203. Summed up: as §1
For assay [9], the system named is CP211. Summed up:
as §1

Assay [10] deals with CP215. Summed up:
as §1

Where “and” joins values, the source holds several entries; their conditions need not be identical. Identical values can stand only once. Inconclusive results are not listed. Calls of active or inactive are those of the source. The call rests on the fitted dose curve; in most records, active means well fitted inhibition curve with a large enough effect; inconclusive means small, poorly fitted or top-dose-only effect; inactive means flat fitted curve, though single readings scatter.
Potency means the concentration at half of the fitted maximal effect.

Consider `c1ccc(C2(N3CCCC3)CCCCC2)cc1`, for which the results for the Potency in [1], in assay [2] and in assay [3] were 8910 nM (active), 11.2 µM (active) and 7940 nM (active), respectively.

Consider `c1cc2c(c(NC3=NCCN3)c1)CCCC2`, for which the Potency result in [1], in [2], in assay [4] and in assay [3] was “inactive” in each case.

`C=CCN=C=S`: the Potency entry in [1], in [2], in [4] and in assay [3] was “inactive” each time.

As to `OC(c1ccccc1)(c1ccccc1)C1CN2CCC1CC2` (configuration not stated), the Potency entry in [5], in [6], in assay [7], in assay [8], in assay [9] and in assay [1] was “inactive” throughout. Further, in assay [4], the Potency entry is “inactive”.

In the case of `CC12NC(Cc3ccccc31)c1ccccc12` (configuration not stated), the Potency entry in assay [5], in [7], in [9] and in assay [10] was “inactive” each time.

Turning to `CNC(=O)Oc1ccccc1C(=O)Nc1ccccc1`, the Potency result in [5], in [7], in [8], in [9], in assay [2] and in [4] was “inactive” in each case.

For the compound `CNC1(c2ccccc2Cl)CCCCC1=O` (configuration not stated), the Potency entry in [5], in assay [7], in assay [8], in [9], in [10] and in assay [1] was “inactive” throughout. The Potency entry in [4] and in assay [3] was “inactive” throughout. The Potency in assay [2] is 8.91 µM (active) and 7.94 µM (active).

On to `C/C(=C\c1csc(C)n1)[C@@H]1C[C@@H]2O[C@]2(C)CCC[C@H](C)[C@H](O)[C@@H](C)C(=O)C(C)(C)[C@@H](O)CC(=O)O1`, for which the Potency in [5] was 3 nM (active); in [6], 3.8 nM (active); in assay [8], 2.4 nM (active); in assay [9] it was 3 nM (active); in assay [10], 3.8 nM (active); in assay [1] it was 4 nM (active). The Potency in [2] was 0.0016 µM (active); in assay [4], 3.2 nM (active); in [3], 2.8 nM (active).

Turning to `N#CC(C#N)=Cc1cc(O)c(O)c(O)c1`, the Potency in [5] is 13500 nM (active); in assay [6], 15100 nM (active); in assay [9], 13500 nM (active); in [2] it was 8.91 µM (active); in assay [3], 8910 nM (active).

Turning to `C[C@H]1CCC[C@H](O)CCCCCc2cc(O)cc(O)c2C(=O)O1`, the Potency entry in [5], in assay [7], in assay [8], in assay [9], in assay [4] and in [3] was “inactive” throughout.

For the compound `Cc1sc2ccccc2c1CC1=NCCN1`, the Potency result in [5], in assay [6], in assay [7], in assay [8], in [9] and in [10] was “inactive” throughout. The Potency result in [1], in [4] and in [3] was “inactive” throughout.

In the case of `CCC(=O)O[C@@](Cc1ccccc1)(c1ccccc1)[C@@H](C)CN(C)C`, the Potency entry in assay [5], in assay [6], in assay [7], in assay [8], in [10] and in assay [1] was “inactive” each time. Also, the Potency result in assay [2], in assay [4] and in [3] was “inactive” throughout.

Take `O=c1c2ccccc2[se]n1-c1ccccc1`: the Potency entry in assay [5], in assay [7], in assay [8] and in assay [10] was “inactive” throughout.

For `c1csc(C2(N3CCCCC3)CCCCC2)c1`, the Potency result in [5], in assay [6], in assay [7], in assay [8], in assay [9] and in assay [10] was “inactive” each time. Besides, the Potency entry in [1], in assay [4] and in assay [3] was “inactive” in each case.

In the case of `CCNC(C)Cc1cccc(C(F)(F)F)c1` (configuration not stated), the Potency result in assay [5], in assay [6], in [7], in [8], in [9] and in assay [10] was “inactive” each time. Moreover, the Potency entry in assay [1], in assay [4] and in assay [3] was “inactive” each time.

These data come from PubChem BioAssay (NCATS).
